Inconclusive results are not listed. Activity calls are given as the source filed them. Rule for the calls, unless noted: active = hit-call score of the fitted dose curve at least 0.9, where 1 is the maximum; inconclusive = response in the unintended direction; inactive = score below 0.9.
Tests used:
[1] = Tanguay_ZF_120hpf_JAW_legacy: (Legacy) Oregon State University Tanguay Lab 120 Hour Post-fertilization zebrafish Assay for Jaw Malformation (AID 2283638)
Method in brief: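 Steps: dechorionate 4 hpf embryos (pronase); plate 1/well at 6 hpf; add test chemical, 0.64% DMSO final; seal, cover, hold at 28C statically to 120 hpf; score jaw defect presence/absence microscopically. Dead embryos not scored.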

[2] = Tanguay_ZF_120hpf_OTIC_legacy: (Legacy) Oregon State University Tanguay Lab 120 Hour Post-fertilization zebrafish Assay for Otic Vesicle Malformation (AID 2283639)
Method in brief: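 Otic vesicle malformation is read as a yes/no morphology call at 120 hpf. Exposure is static at 28C with 0.64% (vol/vol) DMSO; embryos that die are excluded from non-mortality endpoints.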

[3] = Tanguay_ZF_120hpf_PE_legacy: (Legacy) Oregon State University Tanguay Lab 120 Hour Post-fertilization zebrafish Assay for Pericardial Edema (AID 2283640);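 for AC50: potency for increased incidence of pericardial edema versus DMSO baseline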
Method in brief: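 Embryos from wild-type 5D adults were staged, then dosed in 0.64% DMSO. They were kept sealed in the dark at 28C until 120 hpf. Pericardial edema was then recorded as present or absent.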

[4] = Tanguay_ZF_120hpf_SOMI_legacy: (Legacy) Oregon State University Tanguay Lab 120 Hour Post-fertilization zebrafish Assay for Somite Malformation (AID 2283647)
Method in brief: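 Read-out: presence or absence of somite malformation in 120 hpf larvae, gain-of-signal relative to DMSO baseline. Embryos lacked chorion (pronase, 4 hpf) and were exposed statically from 6 hpf at 28C; dead larvae not scored.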

[5] = Tanguay_ZF_120hpf_PFIN_legacy: (Legacy) Oregon State University Tanguay Lab 120 Hour Post-fertilization zebrafish Assay for Pectoral Fin Malformation (AID 2283648);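 note: each larva judged yes or no for fin defect by brightfield with dead larvae skipped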
Method in brief: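 Dechorionated Tropical 5D wild-type zebrafish embryos, one per well, statically exposed from 6 to 120 hpf at 28C with 0.64% DMSO final. Pectoral fin malformation scored present/absent by brightfield at 120 hpf; not scored in dead embryos.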

[6] = Tanguay_ZF_120hpf_PIG_legacy: (Legacy) Oregon State University Tanguay Lab 120 Hour Post-fertilization zebrafish Assay for Pigmentation Malformation (AID 2283650)
Method in brief: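 Dechorionated Tropical 5D wild-type embryos, one per well from 6 hpf, statically exposed at 28C in the dark until 120 hpf, 0.64% DMSO final. Pigmentation scored present/absent by brightfield microscopy; dead embryos not scored; fitted versus DMSO.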

[7] = Tanguay_ZF_120hpf_CIRC_legacy: (Legacy) Oregon State University Tanguay Lab 120 Hour Post-fertilization zebrafish Assay for Circulatory Malformation (AID 2283651)
Method in brief: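 Using wild-type Tropical 5D zebrafish, we exposed dechorionated embryos from 6 to 120 hpf in embryo medium with 0.64% DMSO. Circulatory defects were scored as present or absent; 5uM trimethyltin chloride served as positive control.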

[8] = Tanguay_ZF_120hpf_SWIM_legacy: (Legacy) Oregon State University Tanguay Lab 120 Hour Post-fertilization zebrafish Assay for Swim Bladder Malformation (AID 2283654);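 note: swim bladder malformation in each larva scored yes or no under brightfield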
Method in brief: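 Dechorionated wild-type Tropical 5D zebrafish embryos, one per well from 6 hpf, were statically exposed at 28C until 120 hpf in 0.64% DMSO. Swim bladder malformation scored as present/absent by brightfield microscopy; not scored in dead larvae.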

[9] = Tanguay_ZF_120hpf_TRUN_legacy: (Legacy) Oregon State University Tanguay Lab 120 Hour Post-fertilization zebrafish Assay for Truncated Body (AID 2283655)
Method in brief: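 Truncated body is recorded as a binary endpoint at 120 hpf by brightfield imaging of wild-type 5D larvae. Exposure runs statically from 6 hpf at 28C with 0.64% DMSO; embryos dying earlier are not scored.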

[10] = Tanguay_ZF_120hpf_NC_legacy: (Legacy) Oregon State University Tanguay Lab 120 Hour Post-fertilization zebrafish Assay for Notochord and Tail Malformation (AID 2283656)
Method in brief: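 Dechorionated 5D zebrafish, 1/well from 6 hpf; static exposure to 120 hpf, 28C, sealed, dark; final DMSO 0.64% v/v. NC scored binary (present/absent); dead embryos not scored. Fit vs DMSO baseline, gain direction.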

[11] = Tanguay_ZF_120hpf_TR_legacy: (Legacy) Oregon State University Tanguay Lab 120 Hour Post-fertilization zebrafish Assay for Touch Response (AID 2283667)
Method in brief: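 Tropical 5D wild-type zebrafish embryos statically exposed to 120 hpf at 28°C, sealed and dark-covered, 0.64% DMSO final; touch response scored as present/absent by brightfield microscopy at 120 hpf. Trimethyltin chloride 5 uM positive control; dead embryos not scored.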

[12] = Tanguay_ZF_120hpf_SNOU_legacy: (Legacy) Oregon State University Tanguay Lab 120 Hour Post-fertilization zebrafish Assay for Snout Malformation (AID 2283637)
Method in brief: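 Dechorionated tropical 5D wild-type zebrafish embryos exposed statically from 6 to 120 hpf at 28C, one per well, in 0.64% DMSO. Snout malformation scored as present/absent by brightfield at 120 hpf; dead embryos not scored.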

[13] = Tanguay_ZF_120hpf_BRAI_legacy: (Legacy) Oregon State University Tanguay Lab 120 Hour Post-fertilization zebrafish Assay for Brain Malformation (AID 2283641)
Method in brief: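 Wild-type 5D larvae, static waterborne exposure to 120 hpf, 28C, 0.64% v/v DMSO. Brightfield scoring of brain defects, binary; dead embryos excluded. Positive ctrl 5uM trimethyltin chloride.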

[14] = tested on: Thyroperoxidase (TPO), gene 54314; assay: CCTE_Simmons_AUR_rTPO: CCTE's Amplex UltraRed Assay for Thyroperoxidase (TPO) Inhibition, Simmons Lab (AID 2283662);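 for AC50: potency for loss of signal meaning inhibition of peroxidase activity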
Method in brief: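 Rat thyroid microsomal TPO + 25 uM AUR in 200 mM K phosphate; cpd 5 nM–87.5 uM [final], 8 conc, 0.5% DMSO; 300 uM H2O2 starts rxn; 37C dark 30 min; endpoint FI 544/590 nm; n=3.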

[15] = CCTE_Simmons_CellTiterGLO_HEK293T: Viability Assessment in CCTE's Assays for Thyroperoxidase (TPO) Inhibition, Simmons Lab (AID 2283665);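 for AC50: cells exposed to compound for 24 h before readout; actives reduce ATP signal below DMSO vehicle meaning cytotoxicity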
Method in brief: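 Cytotoxicity counter-screen: human HEK293T cells in low-serum (1% FBS) medium receive test chemical, 5 nM to 87.5 uM final, for 24 h; ATP is quantified by luciferase luminescence.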

[16] = Tanguay_ZF_120hpf_CFIN_legacy: (Legacy) Oregon State University Tanguay Lab 120 Hour Post-fertilization zebrafish Assay for Caudal Fin Malformation (AID 2283649)
Method in brief: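 Binary presence or absence of caudal fin malformation at 120 hpf, read by brightfield microscopy, with DMSO as baseline. Larvae came from 5D wild-type embryos exposed statically from 6 hpf at 28C after pronase dechorionation.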

[17] = read-out: solute carrier (SLC22A6), SLC22A6 (gene 9356); assay: LTEA_HepaRG_SLC22A6: Life Technologies and Expression Analysis (LTEA) Assay for solute carrier (SLC22A6) using HepaRG (AID 2283653; active = hit-call score of the fitted dose curve at least 0.9, where 1 is the maximum; inactive = score below 0.9); conditions: mRNA level, 48 h; actives raise or lower the signal
Method in brief: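 Read-out is SLC22A6 transcript level by qRT-PCR, normalised to three housekeeping genes and fitted for gain or loss relative to 0.5% DMSO vehicle. Human HepaRG cells received chemicals at up to 100 uM for 48 h.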

[18] = read-out: solute carrier (SLC10A1), SLC10A1 (gene 6554); assay: LTEA_HepaRG_SLC10A1: Life Technologies and Expression Analysis (LTEA) Assay for solute carrier (SLC10A1) using HepaRG (AID 2283657; active = hit-call score of the fitted dose curve at least 0.9, where 1 is the maximum; inactive = score below 0.9); conditions: mRNA level, 48 h; actives raise or lower the signal
Method in brief: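 HepaRG cells (single lot) exposed 48 h in serum-free induction medium, 8-point half-log series from 100 uM top in 0.5% DMSO, duplicate. SLC10A1 mRNA by qRT-PCR normalised to ACTB, GAPDH, POLR2A; bidirectional fit versus DMSO.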

[19] = read-out: matrix metalloproteinase-1 (MMP1), MMP1 (gene 4312); assay: LTEA_HepaRG_MMP1: Life Technologies and Expression Analysis (LTEA) Assay for matrix metalloproteinase-1 (MMP1) using HepaRG (AID 2283658; active = hit-call score of the fitted dose curve at least 0.9, where 1 is the maximum; inactive = score below 0.9); conditions: mRNA level, 48 h; actives raise or lower the signal
Method in brief: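 HepaRG, ~100,000 cells/well, 48 h pre-culture; serum-free induction medium; test chemical 8 conc (max 100 uM, half-log), duplicate, 48 h; 0.5% DMSO; qRT-PCR MMP1, housekeeping-normalized; gain/loss fit vs DMSO.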

Measured: AC50

O=C(O)c1cccc(C(=O)O)c1
not listed: [12] | [13] | [14] | [15] | [16] | [17] | [18] | [19]
inactive: all other assays above

CCCCC(CC)C(=O)OCCOCCOCCOC(=O)C(CC)CCCC (centres undefined)
not listed: [1] | [14] | [15] | [16] | [17] | [18] | [19]
inactive: all other assays above

CCCCCCCCCCCCCCO
not listed: [6] | [14] | [15] | [16] | [17] | [18] | [19]
inactive: all other assays above

CC(C)c1nnc2ccc(-c3ocnc3-c3cc(F)ccc3F)cn12
not listed: [1] | [12] | [14] | [15] | [16] | [17] | [18] | [19]
inactive: all other assays above

OCCOCCOCCO
inactive: [2] | [13] | [5] | [6] | [7] | [8] | [9] | [10] | [11]

C[C@]12C=CC(=O)C=C1CC[C@H]1[C@@H]3C[C@@H](O)[C@](O)(C(=O)CO)[C@@]3(C)C[C@H](O)[C@@]12F
inactive: [2] | [3] | [13] | [4] | [5] | [6] | [8] | [9] | [10] | [11]

Cc1cccc(O)c1C
inactive: [15]
active: [14] 17.3 µM

CCCCCCCCCCCCCCCCOS(=O)(=O)O
active: [15] 26.7 µM
not listed: [1] | [12] | [17] | [18] | [19]
inactive: all other assays above

OCC(CO)(CO)CO
not listed: [1] | [12] | [14] | [15] | [17] | [18] | [19]
inactive: all other assays above

CCCCCCOC(=O)CC(CC(=O)OCCCCCC)(OC(=O)CCC)C(=O)OCCCCCC
inactive: [2] | [3] | [13] | [4] | [5] | [6] | [7] | [9] | [11]

CCCOc1ccc(S(=O)(=O)N2CCN(CC)CC2)cc1-c1nc2c(CC)n(Cc3ccccn3)nc2c(=O)[nH]1
inactive: [2] | [3] | [13] | [5] | [6] | [7] | [8] | [9] | [10] | [11]

CC(C)CC(C)O (centres undefined)
inactive: [2] | [3] | [13] | [4] | [5] | [6] | [8] | [10]

NNC(=O)c1ccncc1
active: [14] 1.92 µM
not listed: [1] | [7] | [12] | [16] | [17] | [18] | [19]
inactive: all other assays above

CCc1ccc(O)c(C(C)(C)C)c1
active: [14] 13 µM | [15] 12.6 µM
not listed: [1] | [12] | [16] | [17] | [18] | [19]
inactive: all other assays above

Cc1nc(-c2ccccn2)ncc1C(=O)Nn1cc(C)c2cc(F)ccc21
inactive: [2] | [3] | [13] | [4] | [5] | [6] | [7] | [8] | [10] | [11]

CNC(C)=O
inactive: [3] | [13] | [5] | [6] | [7] | [8] | [9] | [10] | [11]

CCCCCCCC/C=C\CCCCCCCC(=O)OC[C@@H](O)[C@H]1OC[C@H](O)[C@H]1O
inactive: [1] | [2] | [3] | [4] | [6] | [7] | [8] | [10] | [11]

CCCCCCCC1CCC(=O)O1 (centres undefined)
inactive: [3] | [4] | [6] | [7] | [9] | [10] | [11]
active: [5] 51.5 µM

COc1cc2c(c(OC)c1OC)-c1ccc(OC)c(=O)cc1[C@@H](NC(C)=O)CC2
active: [2] 25 µM | [3] 26.2 µM | [4] 25.5 µM | [5] 21 µM | [6] 22.8 µM | [18] 0.107 µM | [11] 13.3 µM
inactive: [16] | [7] | [17] | [8] | [10] | [19]
